According to PubChem BioAssay (NCATS):
Results filed as inconclusive are left out. Calls of active or inactive are those of the source. Calls follow the shape of the dose curve; as a rule, active = well fitted inhibition curve with a large enough effect; inconclusive = small, poorly fitted or top-dose-only effect; inactive = flat fitted curve, though single readings scatter.

Key:
Assay in all cases: qHTS profiling for inhibitors of Plasmodium falciparum proliferation (AID 504749); also: nearly all actives have a fitted effect of over 60% in size
[1] = tested on: DIV14; conditions: P. falciparum in erythrocytes, SYBR Green DNA, 72 h; series mostly up to 28.7 µM
Summary of the method: (§1)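 Quantitative HTS: compounds pinned into medium, infected erythrocytes added (0.3% parasitemia, 2.5% hematocrit), 72 h culture at 37 C under 5% CO2. Saponin/Triton lysis with SYBR Green I, overnight RT, then fluorescence read.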

[2] = tested on: DIV17; conditions: P. falciparum in erythrocytes, SYBR Green DNA, 72 h; series mostly up to 28.7 µM
Summary of the method: as §1

[3] = tested on: DIV30; conditions: P. falciparum in erythrocytes, SYBR Green DNA, 72 h; series mostly up to 28.7 µM
Summary of the method: as §1

[4] = tested on: ECU; conditions: P. falciparum in erythrocytes, SYBR Green DNA, 72 h; series mostly up to 28.7 µM
Summary of the method: as §1

[5] = tested on: FAB9; conditions: P. falciparum in erythrocytes, SYBR Green DNA, 72 h; series mostly up to 28.7 µM
Summary of the method: as §1

[6] = tested on: GB4; conditions: P. falciparum in erythrocytes, SYBR Green DNA, 72 h; series mostly up to 28.7 µM
Summary of the method: as §1

[7] = tested on: HB3; conditions: P. falciparum in erythrocytes, SYBR Green DNA, 72 h; series mostly up to 28.7 µM
Summary of the method: as §1

[8] = tested on: ICS; conditions: P. falciparum in erythrocytes, SYBR Green DNA, 72 h; series mostly up to 28.7 µM
Summary of the method: as §1

[9] = tested on: JCK; conditions: P. falciparum in erythrocytes, SYBR Green DNA, 72 h; series mostly up to 28.7 µM
Summary of the method: as §1

[10] = tested on: N140; conditions: P. falciparum in erythrocytes, SYBR Green DNA, 72 h; series mostly up to 28.7 µM
Summary of the method: as §1

[11] = tested on: P93_24; conditions: P. falciparum in erythrocytes, SYBR Green DNA, 72 h; series mostly up to 28.7 µM
Summary of the method: as §1

[12] = tested on: P94_40; conditions: P. falciparum in erythrocytes, SYBR Green DNA, 72 h
Summary of the method: as §1

[13] = tested on: PAD; conditions: P. falciparum in erythrocytes, SYBR Green DNA, 72 h; series mostly up to 28.7 µM
Summary of the method: as §1

[14] = tested on: PC15; conditions: P. falciparum in erythrocytes, SYBR Green DNA, 72 h; series mostly up to 28.7 µM
Summary of the method: as §1

[15] = tested on: PC26; conditions: P. falciparum in erythrocytes, SYBR Green DNA, 72 h; series mostly up to 28.7 µM
Summary of the method: as §1

[16] = tested on: PC49; conditions: P. falciparum in erythrocytes, SYBR Green DNA, 72 h; series mostly up to 28.7 µM
Summary of the method: as §1

[17] = tested on: SC27B; conditions: P. falciparum in erythrocytes, SYBR Green DNA, 72 h; series mostly up to 28.7 µM
Summary of the method: as §1

[18] = tested on: TAB109; conditions: P. falciparum in erythrocytes, SYBR Green DNA, 72 h; series mostly up to 28.7 µM
Summary of the method: as §1

[19] = tested on: TAB113; conditions: P. falciparum in erythrocytes, SYBR Green DNA, 72 h; series mostly up to 28.7 µM
Summary of the method: as §1

[20] = tested on: Dd2; conditions: P. falciparum in erythrocytes, SYBR Green DNA, 72 h; series mostly up to 28.7 µM
Summary of the method: as §1

Measured: Potency
Potency is read from the fitted curve at half-maximal effect.

C=CCNC1=C2C[C@@H](C)C[C@H](OC)[C@H](O)[C@@H](C)/C=C(\C)[C@H](OC(N)=O)[C@@H](OC)/C=C\C=C(/C)C(=O)NC(=CC1=O)C2=O
active: [1] 1.51 µM | [2] 1.2 µM | [3] 1.69 µM | [4] 1 µM | [5] 11.2 µM | [6] 1.51 µM | [7] 2 µM | [8] 0.708 µM | [9] 12.6 µM | [10] 0.891 µM | [11] 1.26 µM | [12] 0.794 µM | [13] 2 µM | [14] 2 µM | [15] 1.51 µM | [16] 6.31 µM | [17] 1.78 µM | [18] 2 µM | [19] 1.78 µM

COC1C(OC(=O)/C=C/C=C/C=C/C=C/C(=O)O)CCC2(CO2)C1C1(C)OC1CC=C(C)C (configuration not stated)
inactive: [9] | [16]
active: [1] 0.379 µM | [2] 5.36 µM | [20] 0.0398 µM | [6] 1.69 µM | [11] 0.0251 µM | [12] 0.0251 µM | [13] 1.41 µM

CCCOc1ccc2nc(NC(=O)OC)sc2c1
not listed: [12]
inactive: all other assays above
